Source: PubChem
MIN6 prolif-1: inducers of MIN6 beta-cell proliferation, primary screen, ATP luminescence, uHTS | MIN6 cells proliferation, ATPlite luminescence, 48 h; cells starved in 0.2% serum; 100% = growth in 10% serum | proliferation, % at 10 µM | 330,000 compounds, 0.29% hits | AID 2380, 2010;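 active means compounds whose signal lies at least 3.5 SD above the mean of all wells on their plate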;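 further: 0% = DMSO-treated cells in low-serum medium and 100% = 10% serum control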
V-ATPase pH: regulators of yeast V-ATPase proton pumping, primary screen, pHLuorin cytosolic pH fluorescence; response, % at 10 µM; S. cerevisiae; 350,000 compounds, 0.37% hits; in the data active means response mostly above about 7.3%, no sharp cut-off; inactive means mostly below about 5.4%; further: actives read high
Rtt109 Vps75: inhibitors of C. albicans Rtt109/Vps75 HAT, primary screen, biochemical, ThioGlo CoA-SH fluorescence, plate reader; purified Rtt109/Vps75, 4 h; 330,000 compounds, 0.16% hits; AID 540336, 2011; inhibition, % at 34.9 µM;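 active means inhibition of at least 50% in every replicate; inconclusive means best replicate reaches 50% inhibition but some replicates fall short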
Target sequence (Q5AAJ8 whole entry, looked up): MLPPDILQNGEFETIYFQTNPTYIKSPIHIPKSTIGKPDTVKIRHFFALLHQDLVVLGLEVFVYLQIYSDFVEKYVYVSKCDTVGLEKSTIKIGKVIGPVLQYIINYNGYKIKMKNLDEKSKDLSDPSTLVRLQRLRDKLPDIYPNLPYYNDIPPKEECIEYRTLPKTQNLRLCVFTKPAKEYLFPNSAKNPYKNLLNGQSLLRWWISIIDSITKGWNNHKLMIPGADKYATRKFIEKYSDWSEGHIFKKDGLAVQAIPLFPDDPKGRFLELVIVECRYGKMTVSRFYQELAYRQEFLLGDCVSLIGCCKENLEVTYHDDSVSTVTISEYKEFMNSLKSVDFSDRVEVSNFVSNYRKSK
HDAC3 inh: HDAC3 deacetylase inhibitors, primary screen, biochemical, fluorescence, cell-free homogeneous; Histone deacetylase 3 (Homo sapiens), O15379; recombinant HDAC3, fluorogenic peptide/trypsin coupled; inhibition, % at 8.3 µM; 320,000 compounds, 0.15% hits; in the data active means inhibition above about 26%, passing the limit was not always enough; inconclusive means no clear call, values can overlap the other calls
DAGLB inh: DAGLB lipase inhibitors, primary screen, biochemical, fluorescence, HTS; HEK293T DAGLB membrane lysate, EnzChek fluorogenic substrate; inhibition, % at 5.17 µM; 340,000 compounds, 0.059% hits; in the data active means inhibition above about 34%;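 further: 0% = enzyme with vehicle and 100% = wells lacking enzyme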
MIN6 prolif-2: inducers of beta-cell proliferation in MIN6, confirmation, MIN6 cells, mouse. proliferation increase, % at 50 µM. ATPlite luminescence, 48 h; cells kept in 0.2% serum; scaled between 0.2% and 10% serum. 920 tested, under 10 active. shares compounds with MIN6 prolif-1;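 active means proliferation increase above 40% at any of the four tested concentrations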
* hit, by the source's call; ? = inconclusive; . = not tested or not shown. Rows were chosen to be rich in hits. Some 0.96% of all compounds tested hit in one or more screens of this group.

SMILES	MIN6 prolif-1	V-ATPase pH	Rtt109 Vps75	HDAC3 inh	DAGLB inh	others
CCCn1c(-c2nonc2N)nc2ccccc21	9.0*	-1	-1	2	-5	MIN6 prolif-2=-1
O=c1[nH]c2ccc(Cl)cc2c(=O)n1Cc1ccco1	7.2*	1	0	4	1	MIN6 prolif-2=-2
Cc1nc(N)c(CC(Br)CBr)c(Cl)n1 (stereo not given)	8.0*	3	0	-8	-1	MIN6 prolif-2=2
c1ccc2c(c1)OCC(c1csc3ncnc(N4CCOCC4)c13)O2 (stereo not given)	5.3*	1	-6	-11	-1	MIN6 prolif-2=-4
Cc1cc(NC(=O)CN2C(=O)CCSc3ccccc32)no1	1	3	0	1	1
O=C(NCc1ccco1)C(c1cccs1)N(Cc1ccccc1)C(=O)Cn1nnc2ccccc21 (stereo not given)	-1	-2	-10	0	-1
Cc1ccc(S(=O)(=O)N2CCCCC2)cc1NC(=O)c1cc2ccccc2o1	-3	27*	-1	9	0
COc1ccc(CNC(=O)c2cc3c(s2)CS(=O)C3)cc1 (stereo not given)	-2	6	6	4	1
Cc1ccccc1N1C(=O)c2sc3nc4c(c(=O)n3c2C1=O)CCC4	0	1	28	11	1
COc1nc(-c2ccncc2)nc2ccccc12	6.2*	0	-17	2	-6	MIN6 prolif-2=-5
Cc1c(NC(=O)C(C)OC(=O)Cc2ccc(F)cc2)c(=O)n(-c2ccccc2)n1C (stereo not given)	1	0	-7	1	0
Cc1ccc(Nc2nc(NCC3CCCO3)nc(N)c2[N+](=O)[O-])cc1C (stereo not given)	0.0*	-1	-4	-5	3	MIN6 prolif-2=0
CC(=O)N1c2ccc(S(=O)(=O)N3CCCC3)cc2CC1C(=O)NC(C)C (stereo not given)	13*	-1	0	-5	-2	MIN6 prolif-2=1
Cc1ccc(CN2CCN(C(=O)C3CCCO3)CC2)cc1 (stereo not given)	1	0	3	6	-1
CCN(C(=O)COC(=O)CNC(=O)c1ccc(C)cc1)c1c(N)n(Cc2ccccc2)c(=O)[nH]c1=O	7	2	-1	-12	-3
COc1ccc(Cn2c(=O)c3[nH]cnc3n(-c3ccccc3C)c2=O)cc1	10*	1	-4	.	-1	MIN6 prolif-2=8
Cc1cc(C)n(C(=O)COc2ccc([N+](=O)[O-])cc2)n1	5.3*	0	-6	1	-3	MIN6 prolif-2=4
Cc1cc(C)nc(-n2nc(C)cc2NC(=O)CN2CCCC2)n1	3	0	-3	0	2
COc1ccc(NC(=O)/C(C#N)=C/c2ccc(OCCN3CCOCC3)c(OC)c2)c(OC)c1	11*	2	4	13	-3	MIN6 prolif-2=-2
O=C(NCc1ccco1)C1CC(=O)N(c2ccc(O)cc2)C1 (stereo not given)	4.7*	-1	4	-2	1	MIN6 prolif-2=-1
Cc1ccc(Oc2c(C=O)c3ccccc3n2C)cc1	6	1	5	2	-6
N#CC(C#N)=C1NC2(CCCCC2)Cc2ccccc21	5.2*	-1	-2	-4	-3	MIN6 prolif-2=6
C/C(=N\NC(=S)NC1CCCCC1)c1cccc(Br)c1	-7	2	-2	-4	0
O=C(/C=C/c1ccccc1)N(Cc1cccs1)C1CCS(=O)(=O)C1 (stereo not given)	-2	7	-1	?	1
CC1(C)CN(Cc2ccccc2)C(=O)[C@H]1CC(=O)Nc1ccccc1	.	-1	.	.	-2
SMILES	MIN6 prolif-1	V-ATPase pH	Rtt109 Vps75	HDAC3 inh	DAGLB inh	others
CCOc1cc(/C=N/n2nnnc2N)ccc1OCc1c(C)no[n+]1[O-]	0.0*	0	-1	1	0	MIN6 prolif-2=3
O=C(N/N=C/c1ccc(OC(F)F)cc1OC(F)F)c1ccc(Br)cc1	-2	1	0	4	0
CCc1ccccc1OCC(=O)OCC(=O)c1c(N)n(C)c(=O)n(C)c1=O	-2	0	1	-4	2
CCOn1c(=O)c(-c2cc3ccccc3o2)[n+]([O-])c2ccccc21	6.8*	1	-6	-1	-3	MIN6 prolif-2=0
Cc1cccc(C)c1NC(=O)CSc1nc(C2CC2)nc2ccccc12	0.0*	3	2	-4	-3	MIN6 prolif-2=2
CCOc1ccccc1NC(=O)c1nc(-c2ccccc2)oc1C	-2	-6	-12	-1	-11
Cc1nn(C)c2ncc(C(=O)c3ccccc3O)cc12	0	2	8	2	-7
O=C(NCc1cccnc1)C(=O)Nc1cc2c3c(c1)CC(=O)N3CCC2	2	2	-9	7	4
CC(=O)N1CCN(C(=O)c2cc(S(=O)(=O)Nc3ccc(S(C)(=O)=O)cc3)ccc2Cl)CC1	6	-2	-5	-1	-1
CC(=O)Nc1ccc(S(=O)(=O)N2CCCC2)cc1	-2	-2	1	-1	2
CCOc1ncccc1C(=O)OC(C)C(=O)Nc1ccc(Cl)cn1 (stereo not given)	13*	-4	-3	.	-17	MIN6 prolif-2=-1
Cc1nc2ccccn2c1CN(C)C(=O)C1CCC(=O)N(CCc2cccc(F)c2)C1 (stereo not given)	2	-1	-4	-10	-1
O=C1Nc2ccc(S(=O)(=O)N3CCCC3)c3ccc(S(=O)(=O)N4CCCC4)c1c23	9.2*	1	1	2	1	MIN6 prolif-2=5
COc1ccc(/C=N/NC(=O)c2cnccn2)cc1O	0.0*	-2	-2	.	-1	MIN6 prolif-2=0
O=C(c1ccc(F)cc1)N1CCCC(C(=O)N2CCc3ccccc3C2)C1 (stereo not given)	-1	2	-11	-2	0
Cc1onc(-c2ccccc2)c1C(O)c1ccc(F)cc1 (stereo not given)	10*	-2	-2	4	-2	MIN6 prolif-2=-2
COc1ccc(OC)c(C2=Nn3c(nnc3C3CCCCC3)SC2)c1	9.3*	-3	4	?	-5	MIN6 prolif-2=-6
CC(=O)C1=C(O)C(=O)N(c2ccc(S(=O)(=O)Nc3nccs3)cc2)C1c1ccc([N+](=O)[O-])cc1 (stereo not given)	0	-1	5	8	4
COCC1CCCCN1C(=O)c1ccc(OC)c(OC2CCN(C(C)C)CC2)c1 (stereo not given)	4.8*	5	0	-5	-2	MIN6 prolif-2=-2
COc1ccc(S(=O)(=O)n2nc(OC(=O)c3ccncc3)cc2N)cc1	-2	4	2	-4	-3
COc1ccc(C(=O)COC(=O)c2cc(S(=O)(=O)N3CCCCC3)ccc2N2CCOCC2)c(OC)c1	11*	-1	4	10	-8	MIN6 prolif-2=1
Cc1cccc(-n2c(CNC(=O)c3cccc([N+](=O)[O-])c3C)n[nH]c2=S)c1	1	-1	-11	10	-2
COc1ccccc1C(=O)NCCC(=O)NC1CCCCC1C (stereo not given)	5	3	24	-11	-2
